# Data reported in paper PMC11062922 (Nature Chemical Biology, 2023).
# Where two headings read alike, the source gives them in different places.
# Columns and labels:
# [1] = tested on: AAK1; parameters: species or system human, MV4-11 + K-562 + COLO205 + SK-N-BE2 + OVCAR-8; conditions: read-out: apparent Kd, n = 1
# [2] = tested on: CLK1; parameters: species or system human, MV4-11 + K-562 + COLO205 + SK-N-BE2 + OVCAR-8; conditions: read-out: apparent Kd, compound concentrations: 100 nM and 1000 nM (sheet 'Samples'), n = 1
# [3] = tested on: CLK4; parameters: species or system human, MV4-11 + K-562 + COLO205 + SK-N-BE2 + OVCAR-8; conditions: read-out: apparent Kd, n = 1
# [4] = tested on: CSNK2A1;CSNK2A3; parameters: species or system human, MV4-11 + K-562 + COLO205 + SK-N-BE2 + OVCAR-8; conditions: read-out: apparent Kd, compound concentrations: 100 nM and 1000 nM (sheet 'Samples'), n = 1
# [5] = tested on: CSNK2A2; parameters: species or system human, MV4-11 + K-562 + COLO205 + SK-N-BE2 + OVCAR-8; conditions: read-out: apparent Kd, compound concentrations: 100 nM and 1000 nM (sheet 'Samples'), n = 1
# [6] = tested on: DYRK1A; parameters: species or system human, MV4-11 + K-562 + COLO205 + SK-N-BE2 + OVCAR-8; conditions: read-out: apparent Kd, n = 1
# [7] = target: Q6ZSR9 (human, UniProt Q6ZSR9); parameters: species or system MV4-11 + K-562 + COLO205 + SK-N-BE2 + OVCAR-8; conditions: read-out: apparent Kd, n = 1
# [8] = tested on: FLT4; parameters: species or system human, MV4-11 + K-562 + COLO205 + SK-N-BE2 + OVCAR-8; conditions: read-out: apparent Kd, n = 1
# [9] = tested on: GAK; parameters: species or system human, MV4-11 + K-562 + COLO205 + SK-N-BE2 + OVCAR-8; conditions: read-out: apparent Kd, compound concentrations: 100 nM and 1000 nM (sheet 'Samples'), n = 1
# [10] = tested on: GSK3A; parameters: species or system human, MV4-11 + K-562 + COLO205 + SK-N-BE2 + OVCAR-8; conditions: read-out: apparent Kd, n = 1
# [11] = tested on: GSK3B; parameters: species or system human, MV4-11 + K-562 + COLO205 + SK-N-BE2 + OVCAR-8; conditions: read-out: apparent Kd, compound concentrations: 100 nM and 1000 nM (sheet 'Samples'), n = 1
# [12] = tested on: RET; parameters: species or system human, MV4-11 + K-562 + COLO205 + SK-N-BE2 + OVCAR-8; conditions: read-out: apparent Kd, compound concentrations: 100 nM and 1000 nM (sheet 'Samples'), n = 1
# [13] = tested on: MYLK3; parameters: species or system human, MV4-11 + K-562 + COLO205 + SK-N-BE2 + OVCAR-8; conditions: read-out: apparent Kd, n = 1
# [14] = tested on: PRKD2; parameters: species or system human, MV4-11 + K-562 + COLO205 + SK-N-BE2 + OVCAR-8; conditions: read-out: apparent Kd, n = 1
# [15] = tested on: BMP2K; parameters: species or system human, MV4-11 + K-562 + COLO205 + SK-N-BE2 + OVCAR-8; conditions: read-out: apparent Kd, compound concentrations: 100 nM and 1000 nM (sheet 'Samples'), n = 1
# [16] = tested on: CDKL5; parameters: species or system human, MV4-11 + K-562 + COLO205 + SK-N-BE2 + OVCAR-8; conditions: read-out: apparent Kd, n = 1
# [17] = tested on: FLT3; parameters: species or system human, MV4-11 + K-562 + COLO205 + SK-N-BE2 + OVCAR-8; conditions: read-out: apparent Kd; compound concentrations: 100 nM and 1000 nM (sheet 'Samples'), CATDS: 0.206841572593601; n = 1
# [18] = tested on: NUAK1; parameters: species or system human, MV4-11 + K-562 + COLO205 + SK-N-BE2 + OVCAR-8; conditions: read-out: apparent Kd, n = 1
# [19] = tested on: PAK4; parameters: species or system human, MV4-11 + K-562 + COLO205 + SK-N-BE2 + OVCAR-8; conditions: read-out: apparent Kd, n = 1
# [20] = tested on: MELK; parameters: species or system human, MV4-11 + K-562 + COLO205 + SK-N-BE2 + OVCAR-8; conditions: read-out: apparent Kd; compound concentrations:100 nM and 1000 nM (sheet 'Samples'); n = 1
# [21] = compound concentrations:100 nM and 1000 nM (sheet 'Samples')
# Sequence of Q6ZSR9 (Q6ZSR9 whole entry, looked up): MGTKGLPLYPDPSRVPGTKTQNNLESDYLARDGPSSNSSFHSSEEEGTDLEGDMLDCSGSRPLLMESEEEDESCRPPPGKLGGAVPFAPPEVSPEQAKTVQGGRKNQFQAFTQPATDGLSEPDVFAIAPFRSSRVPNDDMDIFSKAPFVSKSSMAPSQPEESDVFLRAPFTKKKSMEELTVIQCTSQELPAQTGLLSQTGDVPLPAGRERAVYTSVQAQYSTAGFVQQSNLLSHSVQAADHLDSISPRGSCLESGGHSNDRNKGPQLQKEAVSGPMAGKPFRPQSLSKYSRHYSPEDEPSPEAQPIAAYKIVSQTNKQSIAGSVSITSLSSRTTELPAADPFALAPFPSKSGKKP
smiles,measurement,setting,value
O=C1N=C(NCc2ccccc2Br)S/C1=C\c1ccc2ncccc2c1 [RO4506918-000],potency estimated from few doses,"[1]; compound concentrations: 100 nM and 1000 nM (sheet 'Samples'), CATDS: 8.9232255617264805E-2",0.91 µM
same,potency estimated from few doses,[2]; CATDS: 0.17031966096866,0.202 µM
same,potency estimated from few doses,"[3]; compound concentrations: 100 nM and 1000 nM (sheet 'Samples'), CATDS: 0.31130162986837101",0.0765 µM
same,potency estimated from few doses,[4]; CATDS: 0.124108593087182,0.383 µM
same,potency estimated from few doses,[5]; CATDS: 0.192604305943326,0.162 µM
same,potency estimated from few doses,"[6]; compound concentrations: 100 nM and 1000 nM (sheet 'Samples'), CATDS: 8.9156542240232201E-2",0.912 µM
same,potency estimated from few doses,"[7]; compound concentrations: 100 nM and 1000 nM (sheet 'Samples'), CATDS: 9.2903146742856602E-2",0.804 µM
Cl.Cn1cc(C2=C(c3c4n(c5ccccc35)CCNC4)C(=O)NC2=O)c2ccccc21 [RO0318365-001],potency estimated from few doses,"[1]; compound concentrations: 100 nM and 1000 nM (sheet 'Samples'), CATDS: 5.2349611072723602E-2",1.48 µM
same,potency estimated from few doses,"[8]; compound concentrations: 100 nM and 1000 nM (sheet 'Samples'), CATDS: 5.0705018296343198E-2",1.61 µM
same,potency estimated from few doses,[9]; CATDS: 6.7472142671723495E-2,0.831 µM
same,potency estimated from few doses,"[10]; compound concentrations: 100 nM and 1000 nM (sheet 'Samples'), CATDS: 0.111142354700942",0.357 µM
same,potency estimated from few doses,[11]; CATDS: 0.121394136436775,0.314 µM
same,potency estimated from few doses,"[7]; compound concentrations: 100 nM and 1000 nM (sheet 'Samples'), CATDS: 5.14338241951754E-2",1.55 µM
same,potency estimated from few doses,[12]; CATDS: 5.70762931789019E-2,1.19 µM
O=C1N=C(N[C@H](CO)c2ccccc2)S/C1=C\c1ccc2ncccc2c1 [RO4554339-000],potency estimated from few doses,"[1]; compound concentrations: 100 nM and 1000 nM (sheet 'Samples'), CATDS: 0.10816447707824001",0.735 µM
same,potency estimated from few doses,[4]; CATDS: 0.26590884807239001,0.111 µM
same,potency estimated from few doses,[5]; CATDS: 0.32699476113935999,0.0802 µM
same,potency estimated from few doses,"[13]; compound concentrations: 100 nM and 1000 nM (sheet 'Samples'), CATDS: 0.15441229792148201",0.303 µM
same,potency estimated from few doses,"[14]; compound concentrations: 100 nM and 1000 nM (sheet 'Samples'), CATDS: 0.111650130871897",0.671 µM
same,potency estimated from few doses,"[7]; compound concentrations: 100 nM and 1000 nM (sheet 'Samples'), CATDS: 9.0735809704368106E-2",1.32 µM
Cn1cc(C2=C(c3c(S(C)=O)n(C)c4ccccc34)C(=O)NC2=O)c2ccccc21 (stereo not drawn) [RO0317379-000],potency estimated from few doses,"[1]; compound concentrations: 100 nM and 1000 nM (sheet 'Samples'), CATDS: 0.257155893587458",0.217 µM
same,potency estimated from few doses,[15]; CATDS: 0.121414398934197,1.05 µM
same,potency estimated from few doses,"[16]; compound concentrations: 100 nM and 1000 nM (sheet 'Samples'), CATDS: 0.106131192264054",1.6 µM
same,potency estimated from few doses,"[7]; compound concentrations: 100 nM and 1000 nM (sheet 'Samples'), CATDS: 0.33733581248504402",0.142 µM
COc1cc[nH]c1/C=C1\C(=O)Nc2ccc(F)c(I)c21 [RO0281567-000],potency estimated from few doses,"[1]; compound concentrations: 100 nM and 1000 nM (sheet 'Samples'), CATDS: 0.16412118246726901",0.568 µM
same,potency estimated from few doses,[15]; CATDS: 0.232255536891084,0.309 µM
same,potency estimated from few doses,[17],0.374 µM
same,potency estimated from few doses,"[10]; compound concentrations: 100 nM and 1000 nM (sheet 'Samples'), CATDS: 0.11117571470946799",1.46 µM
same,potency estimated from few doses,"[13]; compound concentrations: 100 nM and 1000 nM (sheet 'Samples'), CATDS: 0.10963488486357401",1.52 µM
same,potency estimated from few doses,"[7]; compound concentrations: 100 nM and 1000 nM (sheet 'Samples'), CATDS: 0.16614751317759599",0.555 µM
CN(C)c1ccc2c(c1)/C(=C/Nc1ccc(S(N)(=O)=O)cc1)C(=O)N2 [GW416469X],potency estimated from few doses,"[1]; compound concentrations: 100 nM and 1000 nM (sheet 'Samples'), CATDS: 7.2948540677608101E-2",1.64 µM
same,potency estimated from few doses,[15]; CATDS: 7.3539976386738704E-2,1.6 µM
same,potency estimated from few doses,[5]; CATDS: 7.0643002799247095E-2,1.82 µM
same,potency estimated from few doses,"[8]; compound concentrations: 100 nM and 1000 nM (sheet 'Samples'), CATDS: 7.3701429425290094E-2",1.59 µM
same,potency estimated from few doses,"[18]; compound concentrations: 100 nM and 1000 nM (sheet 'Samples'), CATDS: 0.318304060181621",0.0866 µM
Cl.Cn1c(=O)c(Cc2ccccc2F)cc2cnc(NC3CCOCC3)nc21 [RO3305377-001],potency estimated from few doses,"[1]; compound concentrations: 100 nM and 1000 nM (sheet 'Samples'), CATDS: 2.16510603665701E-2",0.917 µM
same,potency estimated from few doses,[15]; CATDS: 1.6723713809558501E-2,1.91 µM
same,potency estimated from few doses,[2]; CATDS: 1.9184829290140398E-2,1.25 µM
same,potency estimated from few doses,"[3]; compound concentrations: 100 nM and 1000 nM (sheet 'Samples'), CATDS: 2.3036060895887101E-2",0.796 µM
same,potency estimated from few doses,"[8]; compound concentrations: 100 nM and 1000 nM (sheet 'Samples'), CATDS: 1.78487472229053E-2",1.54 µM
same,potency estimated from few doses,[9]; CATDS: 3.35725694953104E-2,0.389 µM
same,potency estimated from few doses,"[10]; compound concentrations: 100 nM and 1000 nM (sheet 'Samples'), CATDS: 3.04876999302407E-2",0.459 µM
same,potency estimated from few doses,[11]; CATDS: 2.4100870065686699E-2,0.722 µM
same,potency estimated from few doses,"[19]; compound concentrations: 100 nM and 1000 nM (sheet 'Samples'), CATDS: 1.9668858061390699E-2",1.17 µM
same,potency estimated from few doses,"[7]; compound concentrations: 100 nM and 1000 nM (sheet 'Samples'), CATDS: 2.0313751812051702E-2",1.07 µM
same,potency estimated from few doses,[12]; CATDS: 2.33186267232918E-2,0.775 µM
O=C(Nc1n[nH]c2nc(-c3ccccc3O)ccc12)C1CC1 [SB-711880],potency estimated from few doses,[1]; [21],0.713 µM
same,potency estimated from few doses,[16]; [21],1.45 µM
same,potency estimated from few doses,[3]; [21],1.23 µM
same,potency estimated from few doses,[8]; [21],1.79 µM
same,potency estimated from few doses,[20],2.38 µM
same,potency estimated from few doses,[13]; [21],0.219 µM
same,potency estimated from few doses,[18]; [21],1.85 µM
same,potency estimated from few doses,[19]; [21],0.357 µM
same,potency estimated from few doses,[14]; [21],0.712 µM
same,potency estimated from few doses,[7]; [21],0.537 µM
CCn1c(-c2nonc2N)nc2cncc(C(=O)N3CC[C@H](N)C3)c21.Cl [SB-772077-B],potency estimated from few doses,[1]; [21],1.7 µM
same,potency estimated from few doses,[6]; [21],1.52 µM
same,potency estimated from few doses,[10]; [21],1.1 µM
same,potency estimated from few doses,[7]; [21],1.88 µM
